Results as given in article PMC4336329 (PLoS ONE, 2015).
In all, about 310,000 compounds went through this assay and about 14,000 (4.5%) showed an effect of 50% or more. Effects have a minus sign here. The entries come from a sample that favours strong results as a whole.

target: human ether-à-go-go-related gene (hERG) potassium channel (human, UniProt Q12809); assay: primary screen, population patch clamp on CHO cells stably expressing hERG; higher = less effect of the substance
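Also: peak tail current of the secondary pulse compared with the same well before compound.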

Sequence of human ether-à-go-go-related gene (hERG) potassium channel (Q12809 whole entry, looked up): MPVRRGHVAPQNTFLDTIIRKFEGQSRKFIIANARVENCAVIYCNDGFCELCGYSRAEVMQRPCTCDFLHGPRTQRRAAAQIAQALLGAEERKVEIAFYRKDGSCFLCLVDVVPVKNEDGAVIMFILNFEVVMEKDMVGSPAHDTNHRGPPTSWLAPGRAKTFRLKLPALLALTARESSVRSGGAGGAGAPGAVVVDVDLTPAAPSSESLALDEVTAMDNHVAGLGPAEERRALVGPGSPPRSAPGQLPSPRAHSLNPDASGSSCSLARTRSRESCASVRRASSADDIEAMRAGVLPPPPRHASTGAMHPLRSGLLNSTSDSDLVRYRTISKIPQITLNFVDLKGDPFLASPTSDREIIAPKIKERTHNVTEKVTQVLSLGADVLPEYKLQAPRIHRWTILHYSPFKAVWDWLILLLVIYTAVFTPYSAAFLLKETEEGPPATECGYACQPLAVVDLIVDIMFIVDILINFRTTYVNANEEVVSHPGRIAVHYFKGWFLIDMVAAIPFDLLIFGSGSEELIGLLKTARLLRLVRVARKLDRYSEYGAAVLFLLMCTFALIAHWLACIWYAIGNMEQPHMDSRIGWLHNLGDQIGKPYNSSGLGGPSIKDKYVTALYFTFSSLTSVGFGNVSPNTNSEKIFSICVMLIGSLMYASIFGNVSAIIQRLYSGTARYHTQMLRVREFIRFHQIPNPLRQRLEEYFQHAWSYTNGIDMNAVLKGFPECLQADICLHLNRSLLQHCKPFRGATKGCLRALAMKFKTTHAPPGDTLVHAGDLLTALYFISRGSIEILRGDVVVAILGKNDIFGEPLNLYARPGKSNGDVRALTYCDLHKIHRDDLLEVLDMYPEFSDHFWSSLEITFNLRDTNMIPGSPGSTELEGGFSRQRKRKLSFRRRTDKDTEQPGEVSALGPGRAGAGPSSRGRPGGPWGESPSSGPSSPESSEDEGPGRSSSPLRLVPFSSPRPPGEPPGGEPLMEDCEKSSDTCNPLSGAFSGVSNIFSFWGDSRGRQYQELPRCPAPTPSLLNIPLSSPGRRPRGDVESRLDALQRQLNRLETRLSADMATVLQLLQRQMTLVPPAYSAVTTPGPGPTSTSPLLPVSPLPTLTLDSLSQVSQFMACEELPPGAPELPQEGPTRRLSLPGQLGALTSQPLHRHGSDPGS

| SMILES | hERG current change (%, negative = inhibition) at 10uM [%] |
| --- | --- |
| CCc1cccc(C)c1NC(=O)CCOc1ccccc1 | 3.79 |
| CCOc1ccccc1C(=O)Nc1ccc2nc(N3CCN(c4ncccn4)CC3)cc(C)c2c1 | -8.08 |
| CC(C)CC(=O)NS(=O)(=O)c1ccc(NS(C)(=O)=O)cc1 | 11.7 |
| Cc1ccc2oc(=O)c3cc(C(=O)NCCN4CCN(C)CC4)sc3c2c1 | -18.2 |
| CCc1ccc(N(CC(=O)NC2CCCCC2)C(=O)CNC(=O)c2ccco2)cc1 | -13.6 |
| CCOCCCN(C)C1CCN(C(=O)c2oc3ccccc3c2NC(=O)c2ccc(F)cc2)CC1 | -77.5 |
| COc1ccccc1C(=O)Nc1nc(N)n(-c2ccccc2)n1 | 13.8 |
| CCCCC1=C([O-])C2N=CC=CC2=[N+](c2ccccn2)C1=O (stereo not drawn) | 0.715 |
| N#CCCN(C(=O)COC(=O)CNC(=O)C12CC3CC(CC(C3)C1)C2)c1ccccc1 | -23.5 |
| CCn1c(=N)n(CC(O)c2cccs2)c2ccccc21.Cl (stereo not drawn) | -60.4 |
| COc1ccc(CCCC(=O)N/N=C\c2cccs2)cc1 | 27.2 |
| CCCCCCNC(=O)C(C(=O)OCC)C1CCCCC1 (stereo not drawn) | -4.59 |
| Cc1cccc(Oc2nc(CN3CCOCC3)nc3sc4c(c23)CCCC4)c1 | -29.7 |
| Cc1cc(-n2c(=O)c(C#N)cc3c(=O)n4ccccc4nc32)no1 | -17 |
| CCOc1nc(Nc2cc(Cl)ccc2OC)nc(OCC)n1 | 19.7 |
| CCOc1cc(Cl)c(S(=O)(=O)NCCCn2ccnc2)cc1Cl | -48.9 |
| CC(C)(C)n1nnnc1C(c1ccc(Cl)cc1)N1CCSCC1 (stereo not drawn) | -0.553 |
| CSCCC(NC(=O)COc1ccccc1)C(=O)N(C)Cc1ccc(F)cc1 (stereo not drawn) | -50.3 |
| Cl.OC(COCc1ccc2c(c1)OCO2)CN1CCCCC1 (stereo not drawn) | -2.96 |

| SMILES | hERG current change (%, negative = inhibition) at 10uM [%] |
| --- | --- |
| Cc1cc(C)c2c3c(sc2n1)C(=O)N(c1ccccc1C)CC(=O)N3 | 14.6 |
| O=C(COC(=O)CC1CC2CCC1C2)NC(=O)NCc1ccco1 (stereo not drawn) | -4.89 |
| CCOC(=O)N1CCN(C(=O)CSc2nnc(COc3ccccc3)o2)CC1 | -11 |
| O=C(OCc1cncs1)c1ccccc1Cl | 6.6 |
| c1ccc2nc3c(nc2c1)[nH]c1ccccc13 | -15 |
| Cn1c(SCc2cnc(-c3ccccc3)s2)nnc1C1COc2ccccc2O1 (stereo not drawn) | -1.06 |
| CCCc1cc(=O)n2nc(N3CCC(C(=O)NCc4ccco4)CC3)sc2n1 | -44.4 |
| Cc1cccc(OCC(=O)Nc2ccc(N3CCN(C(=O)c4ccco4)CC3)cc2)c1 | -28.1 |
| COc1ccc(C2=CC(=O)N(Nc3ccccc3)C2=O)cc1 | 24.6 |
| COC(=O)C1CCN(c2ccc([N+](=O)[O-])cc2[N+](=O)[O-])CC1 | -0.88 |
| CCCCSCCCNC(=O)c1cn(CC)c2ccc(S(=O)(=O)N3CCOCC3)cc2c1=O | -44.9 |
| O=C(NCC1CCCO1)c1onc(CSc2ccccc2)c1C(=O)O (stereo not drawn) | 10.1 |
| Cc1ccc(NC(=O)CN(C)C(=S)NC2CC2)cc1 | 16.4 |
| Cc1ccc(-n2cc(S(=O)(=O)c3ccc(C)cc3)[nH]c2=O)cc1 | 4.72 |
| COc1ccc(-c2nn(CCC#N)cc2C(=O)Nc2cccc(C(=O)O)c2)cc1OC | 20.9 |
| Cn1c(=O)c2c(SCc3cccnc3)nc(CC(C)(C)C)nc2n(C)c1=O | -59.6 |
| Cc1cc2oc(C(=O)Nc3c(C)n(C)n(-c4ccccc4)c3=O)c(C)c2cc1Cl | -72.2 |
| Cl.Fc1ccc(C(c2nnnn2Cc2cccs2)N2CCN(C3CCCC3)CC2)cc1 (stereo not drawn) | -67.4 |
| CCc1cc(=O)oc2c(C)c(OCC(=O)NCCCn3ccnc3)ccc12 | -45.9 |

| SMILES | hERG current change (%, negative = inhibition) at 10uM [%] |
| --- | --- |
| Cc1cc(C(=O)N/N=C/c2ccc(OC(=O)c3ccccc3Br)cc2)n[nH]1 | 3.23 |
| COc1cccc(NC(=O)CN(C)C(=O)c2ccc(NC3CC3)c([N+](=O)[O-])c2)c1 | -73.4 |
| CN=C(Nc1ccccc1OC)SC1CC(=O)N(c2ccc(C(=O)OC)cc2)C1=O (stereo not drawn) | -12.5 |
| CC(C)N(C1=CC(=O)OC12CCCCC2)C(C)C | -0.582 |
| Cc1n[nH]c(=O)c2c(NC(=O)CSc3cc(Cl)ccc3Cl)oc(C)c12 | -10.9 |
| COc1ccc(CCn2c(=O)[nH]c3cc(C(=O)NCCCN4CCOCC4)ccc3c2=O)cc1OC | 28.6 |
| CCOC(=O)C1(CCCc2ccccc2)CCN(C(=O)CCc2cnn(C)c2)CC1 | -74.2 |
| Cc1ccc(CN2CCC(n3nccc3NC(=O)CCOc3ccccc3)CC2)o1 | -20.7 |
| COc1ccccc1C(=O)NC(=S)Nc1ccc(N2CCOCC2)c(Cl)c1 | 13.1 |
| COc1cc(C2C(C(=O)c3ccco3)=C(O)C(=O)N2CC2CCCO2)ccc1O (stereo not drawn) | 2.25 |
| CC(=O)Nc1ccc(S(=O)(=O)NNC(=O)c2ccc(S(=O)(=O)N3CCCCC3)cc2)cc1 | 6.41 |
| O=C(Nc1cccc([N+](=O)[O-])c1)C1COc2ccccc2O1 (stereo not drawn) | -86.3 |
| O=C(Nc1cccc(F)c1)c1cccnc1 | 3.96 |
| CC(=O)Nc1ccc(-c2csc(NNC(=O)c3ccccc3)n2)cc1 | 24.7 |
| CC(C)Sc1nc(N2CCOCC2)c2c(c1C#N)CC(C)(C)SC2 | 5.69 |
| Cc1ccc(C(=O)N/C(=C/c2cccs2)C(=O)N2CCCCC2)cc1 | -35.4 |
| CCN(CC)CCCN=Cc1c(O)n(-c2ccc(C)cc2)c(=O)c2ccccc12 | -5.54 |
| CC(C)(C)NC(=O)Cn1nnc(-c2ccccc2Cl)n1 | 6.43 |
| Cc1ccc(S(=O)(=O)N(C)C)cc1NC(=O)COC(=O)CSc1ccccc1 | -21.3 |
